TMEM16A act – activates or potentiates the mouse TMEM16A chloride channel. Q8BHY3. HEK293 TMEM16A/YFP-H148Q/I152L, iodide quench fluorescence; hits give low values. B-score at 10 µM. hit rate 0.3% among 340,000;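 active means fluorescence-ratio B-score plate-corrected deviation score at least 3 library SD below zero, with starting fluorescence score within 5 deviations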;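 further: channel opened by trigger with iodide after compound preincubation; score built on the fluorescence ratio of max minus min over baseline; more negative score means more quench and so TMEM16A activation or potentiation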
Target sequence (Q8BHY3 whole entry, looked up): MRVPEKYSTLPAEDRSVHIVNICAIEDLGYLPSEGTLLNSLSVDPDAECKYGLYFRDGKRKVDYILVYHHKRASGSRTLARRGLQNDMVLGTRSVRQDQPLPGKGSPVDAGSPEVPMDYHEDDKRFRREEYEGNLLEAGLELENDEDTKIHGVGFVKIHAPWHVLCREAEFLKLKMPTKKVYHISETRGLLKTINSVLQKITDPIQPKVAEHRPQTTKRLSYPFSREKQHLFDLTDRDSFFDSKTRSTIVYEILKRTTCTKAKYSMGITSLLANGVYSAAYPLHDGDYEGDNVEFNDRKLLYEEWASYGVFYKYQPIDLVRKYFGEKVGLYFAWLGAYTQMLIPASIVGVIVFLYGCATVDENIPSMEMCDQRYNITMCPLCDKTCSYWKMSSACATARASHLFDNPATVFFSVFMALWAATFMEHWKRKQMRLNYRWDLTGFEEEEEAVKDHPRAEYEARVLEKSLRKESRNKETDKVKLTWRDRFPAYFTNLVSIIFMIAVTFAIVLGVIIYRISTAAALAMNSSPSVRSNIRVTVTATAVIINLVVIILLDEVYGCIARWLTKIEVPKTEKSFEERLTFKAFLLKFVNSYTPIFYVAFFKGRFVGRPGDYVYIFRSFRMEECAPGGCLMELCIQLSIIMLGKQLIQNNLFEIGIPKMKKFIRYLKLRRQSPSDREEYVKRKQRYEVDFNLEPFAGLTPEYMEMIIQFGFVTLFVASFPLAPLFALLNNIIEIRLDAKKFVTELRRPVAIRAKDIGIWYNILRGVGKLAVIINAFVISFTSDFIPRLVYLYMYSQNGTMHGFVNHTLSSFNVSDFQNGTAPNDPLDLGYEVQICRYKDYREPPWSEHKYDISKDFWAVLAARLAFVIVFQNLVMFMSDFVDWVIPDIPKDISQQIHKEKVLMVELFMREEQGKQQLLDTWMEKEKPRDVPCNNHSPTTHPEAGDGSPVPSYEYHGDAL
CHT inh – inhibits the human high affinity choline transporter; hit rate 0.86% among 310,000; CHT-expressing cells, membrane potential dye, choline response; hits give low values; Q9GZV3; B-score at 10 µM;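 active means B-score over 3 SD under the library average, and starting fluorescence ratio not unusually high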;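 further: choline stimulus applied at its EC90 after an EC20 pre-addition; B-score computed on integrated fluorescence ratio after choline addition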
CHT PAM – allosteric activators of human choline transporter CHT; Q9GZV3; CHT-expressing cells, membrane potential dye, choline EC20; hits give high values; LV-AA mutant CHT in HEK293 cells; B-score at 10 µM; hit rate 0.49% among 310,000;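 active means initial fluorescence not abnormally high and integrated response B-score, plate-corrected, over 3 SD above library mean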
ANO1 block – blocks the mouse calcium-activated chloride channel TMEM16A. HEK293 TMEM16A/YFP iodide influx fluorescence, ionomycin. normalized B-score (activity score, 25-100; higher = stronger inhibition) at 10 µM. hit rate 1.2% among 310,000. AID 588511;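 active means ratio plate-corrected score three or more library SD toward inhibition, starting fluorescence score within five deviations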;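 further: score derived from kinetic fluorescence span divided by baseline fluorescence per well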
* = called active by the depositor; i = inactive; / = not tested or not shown. The list is not random: actives were taken first. Their share in the collection is about 2.3%.

SMILES	TMEM16A act	CHT inh	CHT PAM	ANO1 block
Cc1ccc(-n2cccn2)c(CN2CCCC(C(=O)c3sccc3C)C2)c1 (configuration not stated)	i	i	i	i
CCc1ccc(CNc2ccc3c(c2)ncn3CC)cc1	-6.91*	i	i	i
CCn1c(=NC(=O)c2cccc(N3C(=O)CCC3=O)c2)sc2c(C)ccc(OC)c21	-8.66*	i	i	i
CNC(=O)CSc1nc2sccc2c(=O)n1-c1ccccc1	i	i	i	i
Cc1ccccc1OCc1nnc(SCC(=O)Nc2ccc3c(c2)oc2ccccc23)n1C	i	i	i	i
COc1ccc(C2c3cc4c(cc3OC(N3CCOCC3)C2C)OCO4)c(OC)c1 (configuration not stated)	i	/	/	/
OC(CN1c2ccccc2Sc2ccccc21)Cn1nnc2ccccc21 (configuration not stated)	i	i	i	100*
Cc1ccc(NC(=O)CSc2ncnc3ccccc23)cc1S(=O)(=O)N1CCOCC1	i	i	i	25*
N=c1n(CCN2CCCCC2)c2ccccc2n1CC(O)COc1ccccc1 (configuration not stated)	i	i	7.17*	i
Cc1ccc(NC(=O)COc2ccccc2)cc1S(=O)(=O)N1CCCCCC1	i	i	i	25*
CC1C(=O)C(C)C(c2ccccc2)N(N=O)C1c1ccccc1 (configuration not stated)	i	/	/	/
CCN1CCN(c2oc(-c3ccccc3)nc2S(=O)(=O)c2ccc(C)cc2)CC1	i	/	/	/
CC(C)c1ccc(OCc2ccc(C(=O)N3CCN(c4ccccn4)CC3)cc2)cc1	i	i	i	100*
Cc1ccc(-c2cc(C(=O)N/N=C/c3c[nH]c4ccccc34)[nH]n2)cc1	-5.44*	/	/	/
Cc1ccnc(NC(=O)c2cccc(NC(=O)CC3SC(N4CCCCC4)=NC3=O)c2)c1 (configuration not stated)	-37.6*	/	/	/
N#CC1=C(N)SC(N)=C(C#N)C1c1ccnc2ccccc12	-27.9*	i	i	i
O=C1c2ccccc2C(=O)N1CCc1nc(-c2ccccn2)no1	i	i	i	25*
Cc1ccccc1-c1nnc(NC(=O)c2ccc(N3C(=O)CCC3=O)cc2)s1	i	i	i	i
O=C(COc1ccc(S(=O)(=O)N2CCOCC2)cc1)N1CCN(c2ccccc2)CC1	i	i	i	i
CN(Cc1cccc(-n2cccn2)c1)C(=O)CCc1nnc(C2CCCCC2)o1	-6.37*	i	i	i
Cc1cc(C)n2nc(C(=O)OCC(=O)Nc3ccc(F)cc3F)nc2n1	i	i	i	i
O=C(NC1CCN(Cc2ccccc2)CC1)c1cccc(S(=O)(=O)Nc2cc(C(F)(F)F)ccc2Cl)c1	i	i	i	25*
Cc1ccc(CNC(=O)CSCc2ccccc2)cc1	i	i	i	i
O=C(O)c1cc(-n2nnnc2SCc2ccc([N+](=O)[O-])cc2)ccc1Cl	i	i	i	i
CCOC(=O)c1c(C)oc2ccc(O)c(CN3CCCCC3)c12	i	i	i	i
SMILES	TMEM16A act	CHT inh	CHT PAM	ANO1 block
COc1ccc(-c2csc(Nc3ccccn3)n2)cc1OC	i	i	i	25*
COc1ccc(CNC(=O)[C@@H](NC(=O)C2CCN(C(=O)[C@@H]3CCCN3C(=O)OC(C)(C)C)CC2)C(C)C)cc1	i	i	i	i
COC(=O)C1CCN(CC(=O)Nc2cc(Cl)ccc2OC)CC1	/	-9.68*	i	i
CC(C)[C@@H](NC(=O)C1CCN(C(=O)[C@@H]2CCCN2C(=O)OC(C)(C)C)CC1)C(=O)NCc1ccc(F)cc1	-24.1*	i	i	i
COc1ccc(NS(=O)(=O)c2ccc(NC(=S)NC(=O)C(C)C)cc2)cc1	i	i	i	25*
O=c1[nH]c(-[n+]2ccc3ccccc3c2)c(/C=N/N=C(\[O-])c2ccccc2)s1	-11.5*	i	i	i
COc1cc(/C=C(\C#N)C(=O)Nc2cccc(C(=O)O)c2)ccc1OCc1ccc(F)cc1	i	i	i	i
Cc1cc(C(=O)CSc2nnc(-c3cccc(F)c3)n2N)c(C)n1Cc1ccc2c(c1)OCO2	i	i	i	100*
COc1ccc2c(c1)c(CC(=O)Nc1ccc(C(C)=O)cc1)c(C)n2C(=O)c1ccc(Cl)cc1	i	i	i	i
O=C(Nc1nc2ccccc2n1CCN1CCCCC1)C1CCCCC1	i	i	i	25*
COc1ccc(C)cc1N(C(=O)c1ccc(C#N)cc1)C1=NC(C)(C)CS1	i	i	i	i
Cc1cc(C)n(-c2nnc(NCc3ccc(Cl)cc3)nn2)n1	i	i	i	i
CC(NCc1ccc(S(N)(=O)=O)cc1)C(=O)Nc1cccc(Cl)c1 (configuration not stated)	i	i	i	i
Cc1c(N2C(=O)/C(=C/c3ccc(N(C)C)cc3)N(C)C2=S)c(=O)n(-c2ccccc2)n1C	-7.97*	/	/	/
COc1ccc(C)cc1S(=O)(=O)N(CC(=O)NC1CCCC1)c1ccc(F)cc1	i	i	i	i
CCOC(=O)Sc1nc2ncncc2[nH]1	i	/	/	/
CCCN1CCN(CCCNC(=O)Cn2ncc3c4ccccc4n(C)c3c2=O)CC1	i	i	i	i
CC1CC(=O)c2c(cc3c(-c4c(O)cc(O)c5c(O)c6c(cc45)OC(C)CC6=O)c(O)cc(O)c3c2O)O1 (configuration not stated)	-19.9*	i	i	i
Cn1c(N2CCN(c3ccccn3)CC2)nc2c1c(=O)n(Cc1ccccc1Cl)c(=O)n2C	i	i	i	i
COc1cc(-c2noc(C)c2C#CCO)cc(OC)c1OC	i	i	i	i
CCCOc1ccc(-c2nc(N3CCN(CC)CC3)c3ccccc3n2)cc1	i	i	i	i
c1ccc(CC2CCN(c3ncnc4sccc34)CC2)cc1	-39.9*	/	/	/
O=C(Nc1ccccc1)Nc1ccc(F)c([N+](=O)[O-])c1	i	i	i	25*
O=C(Cn1c2ccccc2c2nc3n(c(=O)c21)CCS3)Nc1ccccc1	-31.5*	i	i	i
O=C(Nc1ccccc1)Nc1ccc(Cl)c([N+](=O)[O-])c1	i	i	i	100*
CC(=O)Nc1ccc(C(=O)Nc2ccc(S(=O)(=O)NCC3CCCO3)cc2)cc1 (configuration not stated)	i	i	i	i
C[C@@H](C(=O)N=c1sc2ccccc2n1C)N1C(=O)C2CC=CCC2C1=O (some centres not stated)	i	/	/	/
O=C(/C=C/c1cccc([N+](=O)[O-])c1)NCCSCc1cccc(Cl)c1	i	i	i	100*
O=C(Nc1ccc(F)cc1F)c1ccc(S(=O)(=O)NCc2ccco2)cc1	i	/	/	/
CC(C)(C)c1cc[n+](-c2[nH]c(=O)sc2/C=N/N=C(\[O-])c2cccnc2)cc1	i	i	i	i

High-throughput results: PubChem BioAssay, Johns Hopkins Ion Channel Center
